Whole data set: some 39,000 sequences, median “fluorescence intensity (a.u.)” near 4,300, cut for the highest 2% near 39,000. This excerpt belongs to a sample that is enriched for the highest values.
Biological target: T1, OsSMF1 (Oryza sativa, UniProt Q6ZLB0 1-436)
T1 sequence: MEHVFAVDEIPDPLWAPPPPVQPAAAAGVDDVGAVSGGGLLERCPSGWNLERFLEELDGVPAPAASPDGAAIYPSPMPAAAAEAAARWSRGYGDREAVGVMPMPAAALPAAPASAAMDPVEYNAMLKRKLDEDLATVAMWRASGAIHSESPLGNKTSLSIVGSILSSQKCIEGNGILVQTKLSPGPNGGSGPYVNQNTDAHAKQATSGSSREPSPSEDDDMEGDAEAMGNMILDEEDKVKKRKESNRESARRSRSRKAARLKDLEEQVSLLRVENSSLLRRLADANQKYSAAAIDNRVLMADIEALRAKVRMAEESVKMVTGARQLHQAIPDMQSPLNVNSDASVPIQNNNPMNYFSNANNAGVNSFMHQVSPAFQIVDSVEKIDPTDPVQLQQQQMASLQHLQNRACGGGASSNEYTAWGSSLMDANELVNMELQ
Assay: protein-binding microarray (RPBM); PBS, 2% BSA, 51.3 ng/ul salmon testes DNA, 50 uM zinc acetate, 200 nM TF, 25 C, 1 h; high values mean tight binding
Conditions: protein: recombinant; tags: N-terminal polyhistidine and DsRed monomer fusion (pET32a); chain copies: 2; label: CyDye5-dUTP incorporated in the synthesized complementary strand; 3' TTTTT single-stranded linker to array surface; dsDNA, one strand shown
How it was run: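 The binding signal for each feature is its fluorescence intensity in arbitrary units. An Axon 4000B scanner was used to read a custom Agilent array that had been made double-stranded with Cy5-dUTP primer extension, blocked with 2% BSA, incubated at 25 °C for 1 h with 200 nM protein in PBS, 2% BSA, salmon testes DNA and 50 µM zinc acetate, and washed. The protein was an N-terminal polyhistidine–DsRed transcription factor fusion from E. coli BL21-CodonPlus, purified on Ni–NTA.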

Sequence	binding signal
AATCGCGAGATATCCACGTGAGATTGCGCAGCGAGACGCGCGGAGTCACCTAGTGCAG	5140 fluorescence intensity (a.u.)
ATTCCTATCATTGGAGTATGTGTGCACGTCATTAGTGCCACGGAGTCACCTAGTGCAG	6500 fluorescence intensity (a.u.)
CCCTCTCCACATTCTCTTCCACCTGTGTTCCCCTTTTCTTCGGAGTCACCTAGTGCAG	3320 fluorescence intensity (a.u.)
CACTGTCCATCCATGGTGGTGGTCAGACAACCCCAGCACACGGAGTCACCTAGTGCAG	3990 fluorescence intensity (a.u.)
CATCCATCCGGTCAAAGCAGCCGGCCACGTGGCGTGTCCCCGGAGTCACCTAGTGCAG	28100 fluorescence intensity (a.u.)
CACACGCCAACCCGGCCCCACACGTCAGCCACTCCCACTGCGGAGTCACCTAGTGCAG	7300 fluorescence intensity (a.u.)
GTTTTGTGATTTGGTACATGTGGTAGCATTCACCAAATGTCGGAGTCACCTAGTGCAG	39600 fluorescence intensity (a.u.)
ACTATGGATATCTGTTTTAGCTGACATGGCATCCTACTCACGGAGTCACCTAGTGCAG	8140 fluorescence intensity (a.u.)
AACCCTAGCCACTCTCGTTTCATTGGTCTGACTTATTGGGCGGAGTCACCTAGTGCAG	14700 fluorescence intensity (a.u.)
CTTGCACAAGTACAGTACGTGTACATGCATGTATGCTACCCGGAGTCACCTAGTGCAG	5700 fluorescence intensity (a.u.)
CATTTCCAAATTACATGTATGAATCCAACCAAAACTTTTCCGGAGTCACCTAGTGCAG	17200 fluorescence intensity (a.u.)
AACGTCGGTTCCCAAACATTTGTTTTCCTTACCAATCGGGCGGAGTCACCTAGTGCAG	3490 fluorescence intensity (a.u.)
TGTTTTCTAATATTTACAATCAGATCCCTTGAGTGAGTCACGGAGTCACCTAGTGCAG	4150 fluorescence intensity (a.u.)
AGCAGTAACCACGAAAGCGCTCGGCTCCACACGCCACGCACGGAGTCACCTAGTGCAG	3280 fluorescence intensity (a.u.)
GCCACGTAGGTGCCATGTGGCACCACGTCAGCAAAATTGCCGGAGTCACCTAGTGCAG	49100 fluorescence intensity (a.u.)
TATCCATGGTGTTTAACAATATATCACTGGATACACGTGTCGGAGTCACCTAGTGCAG	9700 fluorescence intensity (a.u.)
TCCAGTTGTGCGTGGAGATGTTGGTGAAGAGCTTCCGCTGCGGAGTCACCTAGTGCAG	4270 fluorescence intensity (a.u.)
ATTAAGCACTACGTCAGATATGATTGGCCATCATTGCATTCGGAGTCACCTAGTGCAG	3150 fluorescence intensity (a.u.)
CTTGCCTCCGCCCATAAATACCACCCGCATTGGCGTTCAGCGGAGTCACCTAGTGCAG	50900 fluorescence intensity (a.u.)
ACCAAATGACATGACTCACTTAGATCCTAATAGGACATCCCGGAGTCACCTAGTGCAG	4400 fluorescence intensity (a.u.)
ATAATGAAAATGAGAATTCATGCCAGCTCTGCAAAGTGGACGGAGTCACCTAGTGCAG	4780 fluorescence intensity (a.u.)

Sequence	binding signal
CTCCAGCAGCTGCTCGCTCGTCATCACCGCGATGCTGCCGCGGAGTCACCTAGTGCAG	3490 fluorescence intensity (a.u.)
AAAATTATGTTGTCATTTTAATATATTTGAATAATACATTCGGAGTCACCTAGTGCAG	3560 fluorescence intensity (a.u.)
GCGAAAACCCTGCATAAACATAGGAAAACACCAAGTGGGTCGGAGTCACCTAGTGCAG	3560 fluorescence intensity (a.u.)
GCTTTCAAAGCACTCAATTTTCCAGGTCATAACTGTTTTCCGGAGTCACCTAGTGCAG	5050 fluorescence intensity (a.u.)
ACGGCATCGATCGATCGCGGGCGACGTGGCTGAGTGGCGGCGGAGTCACCTAGTGCAG	6420 fluorescence intensity (a.u.)
AGCTGTGCCAACGAGCCCTTAATTAGTTATTATCTCTTCTCGGAGTCACCTAGTGCAG	44600 fluorescence intensity (a.u.)
CGAATAAGCCCTTAATGTGTACGTTATTTGGTTTATCCACCGGAGTCACCTAGTGCAG	3240 fluorescence intensity (a.u.)
GCGCCGCCGGCGCCGCGGCGCGGCCGATGACCACGCCGGACGGAGTCACCTAGTGCAG	3490 fluorescence intensity (a.u.)
TGGGGCCGTGAGGCCACGTGCCCGGCATGCCACGGTGGAGCGGAGTCACCTAGTGCAG	10000 fluorescence intensity (a.u.)
GGGCCCCTCCCAAATCTCCCATGGTTCCATCCATCCCCATCGGAGTCACCTAGTGCAG	3890 fluorescence intensity (a.u.)
GAGCGCTGCGTGCGCGCGCGTCCGCGGCCACGCCATCCGCCGGAGTCACCTAGTGCAG	4600 fluorescence intensity (a.u.)
ACATGTGGGTCCTGTTGACATGTAGGTGCCACCTTGGCATCGGAGTCACCTAGTGCAG	4440 fluorescence intensity (a.u.)
CTATATTTTACTATAAGCTTAATCAAACTTCAAAATATTTCGGAGTCACCTAGTGCAG	14400 fluorescence intensity (a.u.)
CTGTAGCAAATTAGAAGCAAAAGTGTTAGTTCAAATTGTGCGGAGTCACCTAGTGCAG	3320 fluorescence intensity (a.u.)
TATGTGTTGACACCAAGGCTGACTCGGTTTTCGTCAAGGTCGGAGTCACCTAGTGCAG	6530 fluorescence intensity (a.u.)
TGCAAATTTTCAAAATCGACTACCAGTAGATGTTTACTCCCGGAGTCACCTAGTGCAG	14000 fluorescence intensity (a.u.)
AAAGGATGATATTTATTCGATCCTTGTTCGAATGTAGACTCGGAGTCACCTAGTGCAG	55700 fluorescence intensity (a.u.)
TCCCAAACCCCGCGCCGCCTCTTACCGCTTCGCGTCAGCTCGGAGTCACCTAGTGCAG	63900 fluorescence intensity (a.u.)
GAAGAGGGGAGGGAGCTCCAAAAGGGCGAGAAAGTAAGCGCGGAGTCACCTAGTGCAG	39400 fluorescence intensity (a.u.)
ATGGGCCATGGCCCATCCGTGCCACGTGTCGCATGCTCCTCGGAGTCACCTAGTGCAG	27900 fluorescence intensity (a.u.)
TCCATTTTGGACCGCTGACGAGGACGATAGGAGCGTGAGTCGGAGTCACCTAGTGCAG	4710 fluorescence intensity (a.u.)

Reference: publication PMC7819943, “Rice protein-binding microarrays: a tool to detect cis-acting elements near promoter regions in rice”
